Screening data deposited in PubChem by National Center for Advancing Translational Sciences (NCATS).
Only some compounds are listed: those with a hit (about 12% of all), similar ones and a draw of the others.
JMJD2A Tudor: inhibitors of human JMJD2A Tudor domain; O75164; AlphaScreen JMJD2A-Tudor / H3K4me3 peptide binding; Potency, µM (series often up to 114 µM), usual class: inhibitors; hit rate 4.4% among 390,000; AID 504339; further: nearly all actives have a fitted effect of over 50% in size
Target sequence (O75164 whole entry, looked up, the tested form may be a part): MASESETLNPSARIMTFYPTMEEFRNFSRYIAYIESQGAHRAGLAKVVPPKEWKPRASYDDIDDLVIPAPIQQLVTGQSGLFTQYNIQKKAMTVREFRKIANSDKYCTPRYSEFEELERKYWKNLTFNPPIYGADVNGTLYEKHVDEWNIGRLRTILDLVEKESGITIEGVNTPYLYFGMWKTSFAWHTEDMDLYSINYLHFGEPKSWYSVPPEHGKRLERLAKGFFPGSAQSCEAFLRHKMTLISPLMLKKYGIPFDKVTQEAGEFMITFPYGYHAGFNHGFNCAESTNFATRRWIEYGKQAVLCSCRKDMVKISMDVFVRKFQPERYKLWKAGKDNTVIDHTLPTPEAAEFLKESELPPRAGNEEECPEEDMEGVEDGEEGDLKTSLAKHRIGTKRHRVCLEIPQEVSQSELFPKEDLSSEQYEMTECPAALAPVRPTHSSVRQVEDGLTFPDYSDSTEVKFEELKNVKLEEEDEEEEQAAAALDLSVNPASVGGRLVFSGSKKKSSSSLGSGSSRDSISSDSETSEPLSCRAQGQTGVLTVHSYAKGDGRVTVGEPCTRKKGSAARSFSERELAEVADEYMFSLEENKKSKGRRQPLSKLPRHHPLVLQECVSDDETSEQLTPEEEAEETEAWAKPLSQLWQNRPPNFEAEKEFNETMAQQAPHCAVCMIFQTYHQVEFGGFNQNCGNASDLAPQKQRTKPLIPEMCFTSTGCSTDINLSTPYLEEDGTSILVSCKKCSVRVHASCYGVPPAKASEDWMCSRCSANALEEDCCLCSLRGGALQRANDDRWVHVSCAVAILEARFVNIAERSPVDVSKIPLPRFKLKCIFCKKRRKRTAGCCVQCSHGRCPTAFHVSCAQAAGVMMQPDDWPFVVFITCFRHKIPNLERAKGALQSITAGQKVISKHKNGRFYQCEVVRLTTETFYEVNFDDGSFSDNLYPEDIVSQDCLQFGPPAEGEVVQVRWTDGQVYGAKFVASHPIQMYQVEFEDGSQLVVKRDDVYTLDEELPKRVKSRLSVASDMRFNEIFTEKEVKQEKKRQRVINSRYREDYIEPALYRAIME
Sfp inh: Sfp phosphopantetheinyl transferase inhibition; AID 1490; hit rate 3.5% among 310,000; Biochemical Sfp PPTase activity, qHTS; Potency, µM, hits mostly inhibitors;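 further: the enzyme is Sfp with the accession as filed and its product quenches rhodamine fluorescence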
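After 15 min at room temperature with compound, 15 nM Sfp received 5 uM rhodamine-CoA plus 12.5 uM BHQ-2-ybbR (50 mM Hepes pH 7.6, 10 mM MgCl2). Rate came from the fluorescence difference over 30 min, ex 525/em 598 nm.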
HP1b binding inh: HP1-beta chromodomain-methylated histone interaction inhibition; AlphaScreen HP1-beta / biotin-H3K9me3 peptide binding; Potency, µM (titrated, usually from 114 µM), actives largely listed as inhibitors; hit rate 0.56% among 390,000; AID 540317; further: nearly all actives have a fitted effect of over 70% in size
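AlphaScreen: HP1-beta (50 nM) preformed 30 min with biotin-H3(1-18)K9me3 peptide (50 nM) in PBS pH 7.4, 0.01% Tween-20. Compound added for 30 min at RT, then streptavidin donor/nickel chelate acceptor beads (10 ug/mL) for 30 min.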
BAZ2B inh: BAZ2B (human) inhibition; Q9UIF8; hit rate 4.4% among 360,000; AID 504333; Potency, µM (series often up to 114 µM), actives largely listed as inhibitors; AlphaScreen BAZ2B-H3K14Ac peptide displacement; further: nearly all actives have a fitted effect of over 60% in size
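AlphaScreen displacement of biotin-H3(5-23)K14Ac peptide (50 nM final) from BAZ2B (50 nM final) in PBS pH 7.4, 0.01% Tween-20; complex preformed 30 min RT, then compounds (top 110 uM) 30 min RT, beads 20 min dark.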
G9a block: inhibitors of human histone lysine methyltransferase G9a. Potency, µM (series often up to 102 µM), actives largely listed as inhibitors. hit rate 8.8% among 350,000. Q96KQ7. G9a H3K9 monomethylation, AlphaScreen, 2 h; further: nearly all actives have a fitted effect of over 75% in size
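Signal arises when biotinylated H3K9 peptide, once monomethylated, bridges streptavidin donor and antibody-captured acceptor beads. Enzyme at 20 nM was preincubated 15 min with test compounds; peptide 500 nM and SAM 20 uM then reacted for 2 h.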
Of the large screens only hits and unclear results are named; the others gave an inactive call. The call rests on the fitted dose curve; in most records, active means well fitted curve in the direction sought with a large enough effect; inconclusive means small, poorly fitted or top-dose-only effect, or another doubt; inactive means no such curve, though single readings can be large; an effect the other way counts as inactive or inconclusive.

C#CCNC(=O)C1=C[C@@H](C)[C@H](CCCO)[C@@H](OCC)O1	none (no result: Sfp inh, BAZ2B inh, G9a block)
COc1ccccc1NC(=O)CCN1C(=O)C2CC=CCC2C1=O (stereo unspecified)	none (no result: G9a block)
CCOc1cc(/C=N/n2c(C)nnc2C)ccc1O	none
CCN1C(=O)/C(=C/c2ccc(OCc3ccc(C(=O)O)cc3)c(Cl)c2)NC1=S	JMJD2A Tudor inconclusive, BAZ2B inh inconclusive, G9a block 71µM
O=C(c1ccco1)N1CCN(Cc2nnnn2CC2CCCO2)CC1 (stereo unspecified)	JMJD2A Tudor 28µM, G9a block inconclusive
COc1ccc(NS(=O)(=O)c2cccc(C(=O)N/N=C(\C)c3cccnc3)c2)cc1	none (no result: Sfp inh)
CCOc1ccccc1NC(=O)CSC1=NN2CCCC(=O)N=C2S1	G9a block 39.8µM
CCOC(=O)c1cc(-c2ccc(OC(F)F)cc2)nc2nc(SC)[nH]c(=O)c12	G9a block 45µM
Cc1ccc(O)c(Nc2c3ccccc3nc3ccccc23)c1	JMJD2A Tudor inconclusive, HP1b binding inh inconclusive, BAZ2B inh 35.5µM, G9a block inconclusive
C=CCNC(=O)COC(=O)c1cccnc1Nc1ccccc1F	none
CCCSc1nc2c(c(=O)[nH]1)C(c1ccc(F)cc1F)CC(=O)N2 (stereo unspecified)	none (no result: Sfp inh)
Cc1cc(C)n2nc(SC(C)C(=O)Nc3ccc(Cl)cn3)nc2n1 (stereo unspecified)	none
COC(=O)C1=C(C)N(c2ccc(OC)c(OC)c2)C(=O)C1	G9a block 71µM
O=C(c1cccs1)n1cc(C(=S)N2CCOCC2)c2ccccc21	JMJD2A Tudor inconclusive, BAZ2B inh inconclusive, G9a block 28.2µM
O=Cc1sc(=O)n(Cc2cccc(C(=O)O)c2)c1Cl	Sfp inh 45µM, G9a block inconclusive
CN(C)c1cccc(NC(=O)c2ccco2)c1	BAZ2B inh inconclusive, G9a block inconclusive
O=[N+]([O-])c1ccc(C2=NN(CCO)C(=Nc3ccc(OC(F)(F)F)cc3)SC2)cc1	JMJD2A Tudor inconclusive, HP1b binding inh inconclusive, BAZ2B inh inconclusive, G9a block 16µM
COc1ccccc1N1CCN(CCN2C(=O)CC(=C3c4ccccc4-c4ccccc43)C2=O)CC1	JMJD2A Tudor 32µM (no result: Sfp inh, BAZ2B inh, G9a block)
CCc1nnc(NC(=O)CN2CCN(C3CCCCC3)CC2)s1	JMJD2A Tudor 7.08µM, Sfp inh 89.1µM, BAZ2B inh inconclusive, G9a block 10µM
O=C(O)Cc1ccc(C(=O)c2ccccc2)s1	G9a block 17.8µM
Cc1cc(/C=N/Nc2nc(N)ncc2[N+](=O)[O-])c(C)n1-c1ccccc1F	Sfp inh 50µM (no result: JMJD2A Tudor, HP1b binding inh)
CC(C)C(C)NC(=O)COC(=O)c1cccc(C(=O)OCC(=O)NC(C)C(C)C)n1 (stereo unspecified)	JMJD2A Tudor inconclusive, BAZ2B inh inconclusive, G9a block 10µM
NC(=O)c1ccccc1NC(=S)NC(=O)CCc1ccccc1	JMJD2A Tudor 79µM, Sfp inh 28µM, HP1b binding inh inconclusive, G9a block 4.5µM
COc1ccc(C2=Nn3c(nnc3-c3ccc(OC)c(OC)c3)SC2)cc1OC	none (no result: HP1b binding inh, BAZ2B inh, G9a block)
O=C(O)c1ccccc1C(=O)Nc1nc(-c2ccc3ccccc3c2)cs1	BAZ2B inh inconclusive (no result: G9a block)
C=CCn1c(SCc2nc(N)nc(N(C)C)n2)nnc1-c1cccnc1	BAZ2B inh inconclusive, G9a block 50µM
COc1cc2[nH]c(=O)[nH]c(=O)c2cc1OC	none (no result: JMJD2A Tudor, HP1b binding inh, BAZ2B inh)
OC(C#CCN1CCCC1)(c1ccccc1)c1cccnc1 (stereo unspecified)	JMJD2A Tudor 28µM, Sfp inh inconclusive, BAZ2B inh 79µM, G9a block 8.9µM
CCOC(=O)Nc1ccc2c(c1)Nc1ccccc1S2	JMJD2A Tudor 39.8µM, BAZ2B inh 28.2µM, G9a block 8.91µM
COC(=O)C1=C(C)N(Cc2ccccc2)C(=NCCc2c[nH]c3ccccc23)N[C@H]1c1ccccc1	JMJD2A Tudor inconclusive, Sfp inh inconclusive, BAZ2B inh 56.2µM
CCn1c2ccccc2c2nnc(SCC(=O)N(C)C3CCS(=O)(=O)C3)nc21 (stereo unspecified)	G9a block inconclusive
Cc1ccc(SCC(=O)N(C)C2CCS(=O)(=O)C2)cc1 (stereo unspecified)	none
NC(=O)c1cc(Cl)ccc1OCC(=O)NC1CC1	none (no result: Sfp inh, BAZ2B inh, G9a block)
COc1ccc(C2CC(=O)N(CC(=O)Nc3ccc(C(C)=O)cc3)c3ccccc3S2)cc1OC (stereo unspecified)	none (no result: Sfp inh)
CNC(=O)c1ccc(CN(C)CC(=O)Nc2ccccc2C(=O)NC2CC2)cc1	none (no result: Sfp inh)
CC(C)c1ccccc1-n1c(SCC(=O)c2ccc3c(c2)NC(=O)CO3)nc2ccccc2c1=O	G9a block 39.8µM
CC(C)(C)C(=O)N1CCN(c2ccc([N+](=O)[O-])cc2Cl)CC1	none (no result: Sfp inh, BAZ2B inh, G9a block)
Cc1c(C(=O)N2CCCC2)oc2c1-c1[nH]ncc1CC2	Sfp inh inconclusive, G9a block 50µM
CCN(Cc1ccccc1)C(=O)C1CCN(S(=O)(=O)c2ccc3c(c2)OCCO3)CC1	none
CC(=O)Oc1ccc(Cl)cc1/C=C/c1ccc2ccccc2n1	Sfp inh inconclusive
Clc1ccc(Nc2nc(-c3cccnc3)cs2)cc1	Sfp inh 79µM, G9a block inconclusive
O=c1cc(O)nc(SC23CC4CC(CC(C4)C2)C3)[nH]1	G9a block 45µM
O=C(Nc1ccc(-c2ccco2)cc1)C1CCCN(Cc2ccc(CO)o2)C1 (stereo unspecified)	JMJD2A Tudor inconclusive, Sfp inh 44.7µM, BAZ2B inh inconclusive (no result: G9a block)
CC(C)CCNC(=O)c1cccc(S(=O)(=O)N2CCc3ccccc32)c1	none
CC(=O)c1cccc(S(=O)(=O)NC2CC2)c1	G9a block 44.7µM
O=C(Cn1c(=O)n(Cc2ccco2)c(=O)c2oc3ccccc3c21)Nc1ccc(F)cc1F	none (no result: Sfp inh)
CCN(CC)C1=CC(=[N+]2CCCC2)CC(C)(C)C1	G9a block 40µM
O=C(N/N=C/c1ccc(O)c(Br)c1)c1cc2c(ccc3ccccc32)o1	none
CO[C@H]1COC(=O)[C@@H](CCSC)NC(=O)C/C=C\[C@@H](C)COC(=O)[C@@H](OCc2ccccc2)/C=C\[C@@H]1C	none (no result: JMJD2A Tudor, HP1b binding inh, BAZ2B inh, G9a block)
Nc1nc(N)c(N=O)c(OCC2CCCCC2)n1	JMJD2A Tudor inconclusive
Cc1cc2cc3c(cc2nc1SCC(=O)Nc1nc(C)c(C)s1)OCO3	Sfp inh 25µM
COCCOc1cc(NC(=O)c2sccc2Oc2ccc([N+](=O)[O-])cc2F)c(Cl)cc1Cl	none
O=C1C[C@@H]2c3c(cccc3CN1Cc1ccccc1F)C[C@@H](O)[C@H]2O	none (no result: Sfp inh, BAZ2B inh, G9a block)
